Screening data as filed in PubChem.
Only some compounds are listed: those with a hit (about 3.5% of all), similar ones and a draw of the others.
ATG4B inh = blocks human ATG4B protease cleavage of LC3 substrate. Q9Y4P1. ATG4B cleavage of LC3-PLA2, NBD-HPC fluorescence, 1 h. inhibition, % at 8.33 µM. 340,000 compounds, 0.51% hits; in the data active = inhibition above about 40%
M1 antag = human CHRM1 antagonism. P11229. CHO-K1 hM1, Fluo-8 calcium fluorescence, ACh EC80 antagonist. inhibition, % at 3 µM. 360,000 compounds, 1.3% hits. AID 588852;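 active = percent inhibition above its own plate's cutoff, namely the mean of that plate's compound wells plus 3 SD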;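 also: peak over basal fluorescence ratio during 140 s after agonist addition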
Target sequence (P11229 whole entry, looked up): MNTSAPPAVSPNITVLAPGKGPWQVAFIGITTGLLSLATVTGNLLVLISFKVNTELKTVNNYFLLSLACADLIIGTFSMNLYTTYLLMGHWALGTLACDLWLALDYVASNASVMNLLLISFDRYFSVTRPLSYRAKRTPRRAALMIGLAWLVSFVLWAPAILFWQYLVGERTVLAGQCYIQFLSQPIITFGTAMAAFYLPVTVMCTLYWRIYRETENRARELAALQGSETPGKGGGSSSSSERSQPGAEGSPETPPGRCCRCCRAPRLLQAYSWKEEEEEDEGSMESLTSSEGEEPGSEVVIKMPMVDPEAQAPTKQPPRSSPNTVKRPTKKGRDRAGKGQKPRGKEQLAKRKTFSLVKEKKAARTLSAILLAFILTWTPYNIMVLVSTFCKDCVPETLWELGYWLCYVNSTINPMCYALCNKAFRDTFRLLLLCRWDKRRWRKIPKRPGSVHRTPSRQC
M1 PAM = positive allosteric modulators of human M1 muscarinic receptor; 360,000 compounds, 0.088% hits; P11229; activation, % at 3 µM; CHO-K1 hM1, Fluo-8 calcium fluorescence, ACh EC20; 0% = ACh EC20, 100% = maximal ACh; AID 588819; in the data active = activation above about 19%, passing the limit was not always enough
Myeloid diff MLP = promotes myeloid progenitor differentiation; ER-HoxA9 myeloid progenitors, lysozyme-GFP differentiation, flow cytometry; 360,000 compounds, 1% hits; calls only at 10 µM;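 active = normalized GFP-positive differentiation at or above the plate's own cutoff, the solvent-only control mean plus 3 SD; inconclusive = no clear call, values can overlap the other calls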;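 also: cells exposed to compound for four days before flow analysis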
CHRM1 agonist = human M1 muscarinic receptor agonism; P11229; CHO-K1 hM1, Fluo-8 calcium fluorescence, agonist mode; 0% DMSO, 100% acetylcholine EC100; 360,000 compounds, 0.33% hits; activation, % at 3 µM;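 active = activation above the run's mean compound activation plus 3 SD, cut at about 16% in these data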;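 also: peak over basal fluorescence ratio within a 140 s kinetic read after compound addition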
SKN-1 block = blocks SKN-1 activity in C. elegans. inhibition, % at 21.8 µM. C. elegans VP596 Pgst-4::GFP/RFP ratio, acrylamide-induced, 24 h. 360,000 compounds, 0.49% hits;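 active = interference check ratio from 0.5 to 1.5 plus GFP to RFP signal ratio inhibition reaching or exceeding a fixed threshold, cut at about 30% in these data, passing the limit was not always enough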
ATG4B confirm = confirmation of human ATG4B inhibitors; ATG4B protease fluorescent substrate cleavage assay; shares compounds with ATG4B inh; inhibition, % at 8.33 µM; 320 compounds, 92% hits; in the data active = inhibition above about 39%
PLA2 ctr = inhibits human PLA2, flagging false ATG4B inhibitors; inhibition, % at 8.33 µM; AID 588402; shares compounds with ATG4B inh; 1,600 compounds, 66% hits; purified PLA2, NBD-C6-HPC fluorescence, 45 min; in the data active = inhibition above about 50%
Of the large screens only hits and unclear results are named; the others gave an inactive call (follow-up assays come after a bar, where shown).

Cc1cccc(N2CCN(S(=O)(=O)c3ccc4c(c3)CCN4C(=O)CCC(=O)O)CC2)c1C	ATG4B inh 40.8 | PLA2 ctr inactive
O=C(Nc1ccc(Cl)cc1)Nc1ccccc1CC[N+](=O)[O-]	ATG4B inh 65.1 | PLA2 ctr 70.8
Cc1ccc(Cn2nc(C)c(C(=O)NCC(c3ccc(F)cc3)N3CCOCC3)c2Cl)cc1 (centres undefined)	none
COc1cc(NC(=O)CCn2c(=S)[nH]c3ccccc3c2=O)cc(OC)c1OC	none (no result: ATG4B inh)
S=C(NCc1ccc(Cl)cc1)Nc1ccccc1	none
Cc1cc([N+](=O)[O-])nn1CCCC(=O)Nc1cc(Oc2ccc(F)cc2)cc([N+](=O)[O-])c1	ATG4B inh 61 | PLA2 ctr 62
O=C(CNC1CCCCCC1)Nc1ccccc1N1CCCCC1	ATG4B inh 46 | PLA2 ctr 53
Nc1ccc(C(=O)NCCCCCCNC(=O)c2ccc(N)cc2)cc1	none
CNS(=O)(=O)c1cc(-c2nnc(Nc3ccc(CC(N)=O)cc3)c3ccccc23)ccc1C	ATG4B inh 90.6 | PLA2 ctr 90.5
Cc1ccccc1NC(=O)/C(=C/c1ccccc1)c1ccccc1	ATG4B inh 43.0 | ATG4B confirm 64.7 | PLA2 ctr inactive
Cc1cc([N+](=O)[O-])nn1CCCC(=O)Nc1cc(Oc2ccccc2)cc([N+](=O)[O-])c1	ATG4B inh 55 | PLA2 ctr 58
Cc1c(Cl)c([N+](=O)[O-])nn1Cc1ccc(C(=O)Nc2ccc(Cl)cn2)o1	ATG4B inh 45.7 | ATG4B confirm 63.8 | PLA2 ctr inactive
O=C(/C=C/c1ccccc1)N1c2ccccc2Sc2ccc(C(F)(F)F)cc21	none
O=C(NNC(=S)Nc1ccc(Cl)c(Cl)c1)c1cccc([N+](=O)[O-])c1	ATG4B inh 85 | PLA2 ctr 91
CCOC(=O)CSc1nc2ccc(NC(=O)CSc3nnnn3Cc3ccccc3)cc2s1	none
O=c1/c(=C\c2cc([N+](=O)[O-])cc([N+](=O)[O-])c2O)sc2nc3ccccc3n12	ATG4B inh 59 | PLA2 ctr 69
CC1=C(C(=O)N2CCOCC2)CC(CC(=O)NCc2ccco2)C(=O)N1Cc1ccccc1 (centres undefined)	Myeloid diff MLP inconclusive (no result: ATG4B inh)
O=C(Cc1ccccc1)Nc1ccccc1N1CCCC1	none
CC1(C)Cc2c(sc3c2c(=N)n(Cc2ccco2)c(=O)n3CC(=O)Nc2cccc(Cl)c2)CO1	ATG4B inh 53 | PLA2 ctr 60
CC(=O)Nc1ccc(S(=O)(=O)NCCSCc2c(Cl)cccc2Cl)cc1	none
Cn1c(=O)c2nc3ccccc3nc2n(C)c1=O	none
O=C1CCCC2=C1C(c1ccncc1)c1c(nc(SCc3ccccc3Cl)[nH]c1=O)N2 (centres undefined)	ATG4B inh 76.8 | PLA2 ctr 81.0
COc1cc(/C=C(\C#N)c2nc3ccc(C)cc3[nH]2)c([N+](=O)[O-])cc1OC	none
CN(Cc1cccc(C(F)(F)F)c1)Cc1nc(-c2cnccn2)no1	none
CCC(CO)n1c(SCc2cc([N+](=O)[O-])cc3c2OCOC3)nc2ccccc2c1=O (centres undefined)	ATG4B inh 43 | PLA2 ctr 55
COC(=O)N/N=C/c1cn(Cc2ccc(Cl)cc2Cl)c2ccccc12	ATG4B inh 53.3 | PLA2 ctr 60.8
CC(NC(=O)C1CCN(S(=O)(=O)c2ccc3nc4c(c(C(=O)O)c3c2)CCCC4)CC1)c1ccccc1 (centres undefined)	none
O=C(CCN1CCN(c2ccc(F)cc2)CC1)Nc1ccccc1F	none
CC(=O)c1ccccc1NC(=O)c1ccc(OCc2c(C)noc2C)cc1	none
